# Assay results from PubChem BioAssay (NCATS).
# Records with an inconclusive call do not appear. Unmarked numbers belong to inactive results. Calls of active or inactive are those of the source. Calls follow the shape of the dose curve; as a rule, active = well fitted inhibition curve with a large enough effect; inconclusive = small, poorly fitted or top-dose-only effect; inactive = flat fitted curve, though single readings scatter.
# Target: Glutathione peroxidase 1 (Homo sapiens) (UniProt P07203)
# Sequence (P07203 whole entry, looked up): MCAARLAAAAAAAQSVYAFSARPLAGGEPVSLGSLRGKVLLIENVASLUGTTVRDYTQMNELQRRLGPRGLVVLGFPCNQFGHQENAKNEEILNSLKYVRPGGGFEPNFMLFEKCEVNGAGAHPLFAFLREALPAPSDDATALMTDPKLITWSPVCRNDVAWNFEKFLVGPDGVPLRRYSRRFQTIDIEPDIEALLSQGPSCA
# Assay: Primary qHTS Assay for Inhibitors of Recombinant Selenoprotein Glutathione Peroxidase 1 (GPX1) (AID 1845191); also: nearly all actives have a fitted effect of over 65% in size
# Details: recombinant GPX1, GR-coupled NADPH fluorescence, 15 min; series mostly up to 48.8 µM; activity, negative = inhibition: at the top concentration
# Source text: Assay Provider: Elias S.J. Arner MD PhD.
# Department of Medical Biochemistry and Biophysics
# Karolinska Institutet, Solna, Stockholm, Sweden
# Selenoprotein glutathione peroxidases (GPX), like the ubiquitously expressed GPX1 and the ferroptosis modulator GPX4, enact their antioxidant activities by reducing hydroperoxides using glutathione. […] GPX1 and GPX4 inhibitors have thus shown promise as anti-cancer agents. Existing inhibitors are often promiscuous, or modulate GPX activity only indirectly, so novel direct inhibitors identified through screening against GPX1 and GPX4 could be valuable. Here, we developed optimized glutathione reductase (GR)-coupled GPX assays for the biochemical high-throughput screen (HTS) of almost 12,000 compounds with known mechanisms of action. Initial hits were triaged using a GR counter-screen, assessed for isoform specificity using a separate GPX2 assay, and were assessed for general selenocysteine-targeting activity using a thioredoxin reductase (TXNRD1) assay. With this suite of assays, we identified novel GPX1/GPX2- and GPX4-specific inhibitors and can here present a validated pipeline for future discovery research for selenoprotein-targeting agents.
# SEQUENCE No. (e.g., 1, 2, 3, etc.); […] (e.g., Cells, Incubation, Reagent, etc.); VALUE; DESCRIPTION.
# 1; Reagent 1; 3 uL; GPx1 enzyme or no enzyme control in 1536-well, black, solid Greiner assay plate.
# 2; Compound; 25 nL; Kalypsis pin tool (Wako USA) equipped with a 1536-well pin head.
# 3; Incubation; 30 min; room temperature.
# 4; Reagent 2; 1 uL; 10 nM GPX1, 1 mM GSH, 0.5 mM CHP, 0.5 mM NADPH, 100 nM GR, 0.01% BSA substrate
# 5; Detection; Fluorescence; ViewLux microplate reader, excitation 340 nm and emission 450 nm.
# 6; Incubation; 15 min; room temperature.
# 7; Detection; Fluorescence; ViewLux microplate reader, excitation 340 nm and emission 450 nm.
# NOTES (numbers refer to Sequence numbers above)
# 1. 3 uL of 16.66 nM GPX1 and 0.016% BSA in assay buffer (50 mM Tris-HCl, 2 mM EDTA (pH 7.5), 150 mM NaCl) was added to columns 3-48 of 1536-well assay plates using a BioRAPTR Flying Reagent Dispenser (Let's Go Robotics (LGR), Carlsbad, CA). A no-enzyme control (0.01% BSA in TES assay buffer) was added to columns 1-2.
# 2. 25 nL of test compounds and DMSO controls were added to each well with a pin tool (Kalypsys).
# 3. The assay plates were incubated for 30 minutes at room temperature.
# 4. 1 uL of master mix (500 nM glutathione reductase (GR), 5 mM reduced glutathione (GSH), 2.5 mM NADPH in assay buffer) was added. 1 uL of cumene hydroperoxide (CHP) ([2.5 mM] in 50% EtOH) was then added within 5 minutes to initiate the reaction. Final concentrations were: 10 nM GPX1, 1 mM GSH, 0.5 mM CHP, 0.5 mM NADPH, 100 nM GR, 0.01% BSA.
# 5. Initial fluorescence readout (t=0) at 340/450 nm was measured using a ViewLux multimodal detector (PerkinElmer, Waltham, MA).
# 7. Endpoint fluorescence readout (t=15) at 340/450 nm was measured 15 min after room temperature incubation.
# Potency is read from the fitted curve at half-maximal effect.
SMILES,"activity, negative = inhibition",outcome,Potency
CCC(CC)[C@H](NC(C)=O)[C@@H]1[C@H](O)[C@@H](C(=O)O)C[C@H]1N=C(N)N,-7.9% [at 0.4 µM],,
COc1cccc(C(c2sc3nc(-c4ccco4)nn3c2O)N2CCN(C)CC2)c1 (stereo not given),-16.7%,,
CC(C)c1nc(CN(C)C(=O)N[C@@H](CCN2CCOCC2)C(=O)N[C@H](CC[C@H](Cc2ccccc2)NC(=O)OCc2cncs2)Cc2ccccc2)cs1,-11.4%,,
Cc1nccn1CCC(C(N)=O)(c1ccccc1)c1ccccc1,-13.7%,,
CN(CC(O)CO)C(=O)c1c(I)c(NC(=O)C(CO)CO)c(I)c(C(=O)N(C)CC(O)CO)c1I (stereo not given),,inactive,
CCCC(=O)Nc1ncnc2c1ncn2C1O[C@@H]2COP(=O)(O)O[C@H]2[C@H]1OC(=O)CCC (stereo not given in full),-15.1%,,
CC(=O)O[C@@]12CO[C@@H]1C[C@H](O)[C@@]1(C)C(=O)[C@H](O)C3=C(C)[C@@H](OC(=O)C(O)[C@@H](NC(=O)OC(C)(C)C)c4ccccc4)C[C@@](O)([C@@H](OC(=O)c4ccccc4)[C@H]21)C3(C)C (stereo not given in full),,,inactive
Fc1ccc(N2CCN(c3nc4ccccc4c4nc(-c5ccccc5)nn34)CC2)cc1,-2.15%,,
COc1cc(/C=C\C(=O)N2CCN(CC(=O)N3CCCC3)CC2)cc(OC)c1OC,-21.1%,,
CCOc1ccc(Cc2cc([C@@]34OC[C@@](CO)(O3)[C@@H](O)[C@H](O)[C@H]4O)ccc2Cl)cc1,,inactive,
C[C@H]1O[C@]2(CS1)CN1CCC2CC1,-6.38%,,
CN(Cc1ccccc1)C(=O)[C@H](NC(=O)c1cc2cc(NC(=O)c3ccccc3-c3ccc(C(F)(F)F)cc3)ccc2n1C)c1ccccc1,-18.3%,,
CCC(=O)OCC(=O)[C@]1(OC(=O)CC)[C@H](C)C[C@H]2[C@H]3[C@H]([C@@H](O)C[C@@]21C)[C@@]1(C)C=CC(=O)C=C1C[C@H]3Cl,-6.62%,,
COc1cc2nc(N3CCCCC3)nc(NC3CCN(Cc4ccccc4)CC3)c2cc1OC,,,16.1 µM (active)
CCNC(=O)CCC/C=C\C[C@@H]1[C@@H](/C=C/[C@@H](O)CCc2ccccc2)[C@H](O)C[C@@H]1O,,inactive,
O=C(N[C@H]1CCS[C@H]2CCC[C@@H](C(=O)O)N2C1=O)[C@@H](S)Cc1ccccc1,,,10.1 µM (active)
COc1ccc(Cl)cc1NC(=O)Nc1cc(C)nc2ccccc12,-0.0312%,,
CCN1CCN(C2(C(=O)NCCc3ccccc3)Cc3ccccc3C2)CC1,-19%,,
Cc1cc(Nc2cccc(C(F)(F)F)c2)nc2ccc(NC(=O)c3ccc(=O)[nH]c3)cc12,,inactive,
CC(C)CN(C[C@@H](OP(=O)(O)O)[C@H](Cc1ccccc1)NC(=O)O[C@@H]1CCOC1)S(=O)(=O)c1ccc(N)cc1,,inactive,

SMILES,"activity, negative = inhibition",outcome,Potency
CN1N=C2CCN(C(=O)[C@H](COCc3ccccc3)NC(=O)C(C)(C)N)C[C@]2(Cc2ccccc2)C1=O,4.86%,,
N=c1sc2c(n1CC(=O)c1ccc([N+](=O)[O-])cc1)CCCC2,,inactive,
Cc1cc(Nc2cccc(Cl)c2)nc2ccc(NC(=O)Cc3cccc(C(F)(F)F)c3)cc12,,inactive,
C[N+](C)(C)C1CCC(CC2CCC([N+](C)(C)C)CC2)CC1 (stereo not given),,inactive,
COc1ccc2cc(CNc3ccc(C)cc3)c(=O)n(CC(=O)Nc3cccc(C(F)(F)F)c3)c2c1,,inactive,
C=C[C@]1(C)C[C@@H](OC(=O)CSC2C[C@H]3CC[C@@H](C2)N3C)C2(C)[C@H](C)CCC3(CCC(=O)[C@H]32)[C@@H](C)[C@@H]1O (stereo not given in full),-4.58%,,
O=C(NCC(=O)N1CCCCC1)Nc1ccc2nnsc2c1,,inactive,
COc1ccc(CNc2nc(N3CCC[C@H]3CO)ncc2C(=O)NCc2ncccn2)cc1Cl,,inactive,
CN(C)CCCOc1ccc(-c2ccc3ncc4c(c3c2)n(C2CCOCC2)c(=O)n4C)cn1,,inactive [at 27.7 µM],
CCCCCCCCCCCCCCCC(=O)OCC=C(C)C=CC=C(C)C=CC1=C(C)CCCC1(C)C,,inactive,
CC(C)(C)NCC(O)COc1ccccc1C1CCCC1 (stereo not given),-17%,,
CC(=O)NC(C=O)C(O)C(O)[C@H](O)CO (stereo not given in full),,inactive,
COc1cc([C@@H]2c3cc4c(cc3[C@@H](O[C@@H]3O[C@@H]5CO[C@@H](C)O[C@H]5[C@H](O)[C@H]3O)[C@H]3COC(=O)[C@H]23)OCO4)cc(OC)c1OP(=O)(O)O,-18.3%,,
C=C(C)CNc1ccc(C(C)C(=O)O)cc1 (stereo not given),-16.7%,,
CO[C@H]1O[C@@H]2O[C@@]3(C)CC[C@H]4[C@H](C)CC[C@@H]([C@@H]1C)[C@@]24OO3,-5%,,
NC(=O)C1CCCN1C(=O)C(Cc1cnc[nH]1)NC(=O)C1CCC(=O)N1 (stereo not given),-10.5%,,
O=S(=O)(Nc1cccc(-c2ccc(N3CCOCC3)nn2)c1)c1cc(C(F)(F)F)ccc1Cl,4.76%,,
C=CCN1CC[C@]23c4c5ccc(O)c4O[C@H]2[C@@H](OCCOCCOCCOCCOCCOCCOCCOC)CC[C@@]3(O)[C@H]1C5,0.708%,,
CCCCCCCCCC(=O)OCCN1CCN(CCCN2c3ccccc3Sc3ccc(C(F)(F)F)cc32)CC1,,inactive,
Cc1ccc2occ(-c3cc(-c4ccc(F)cc4)nc4c3COc3ccc(F)cc3-4)c(=O)c2c1,-1.46%,,
